Values without a mark were called inactive. Results filed as inconclusive are left out. Calls of active or inactive are those of the source. The call rests on the fitted dose curve; in most records, active means well fitted curve in the direction sought with a large enough effect in the repeat runs; inconclusive means weak or mixed curves; inactive means no such curve, though single readings can be large; an effect the other way counts as inactive or inconclusive.
Assay: Caspase-3/7 induction in CHO-K1 cells by small molecules, qHTS cell viability counter screen (AID 1346979); further: nearly all actives have a fitted effect of over 35% in size; further: potency means the concentration at half of the fitted maximal effect
Settings: CellTiter-Fluor fluorescence, 17 h; series mostly up to 92.4 µM; activity change, negative = cytotoxicity: at the top concentration
Outline: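 Following a 5hr settling period, CHO-K1 cells at 1,500 per well received DMSO-dissolved compounds. Cell viability was quantified 16hr later by CellTiter-Fluor fluorescence, measured after 1hr with reagent at 37C.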
On the % scale 0 is the no-effect control and ±100 the full control effect.

SMILES | Potency | activity change, negative = cytotoxicity
O=C(O)CN(CCN(CC(=O)O)CC(=O)O)CCN(CC(=O)O)CC(=O)O | 13 µM (active) | –
CN1CCN(C2=Nc3cc(F)ccc3Cc3ccccc32)CC1 | – | 1.68% [at 42.5 µM]
Nc1ccc(Oc2ccc(N)c(N)c2)cc1 | 61.1 µM (active) | –
C[C@@H](N)C(=O)O | – | 10.9% [at 42.5 µM]
CCCCC(=O)O[C@]1(C(=O)CO)[C@H](C)C[C@H]2[C@@H]3CCC4=CC(=O)C=C[C@]4(C)[C@@]3(F)[C@@H](O)C[C@@]21C | – | 4.96% [at 42.5 µM]
Nc1ccc2ccccc2c1S(=O)(=O)O | – | -1.99%
CCN(CCCc1ccccc1)CCCc1ccccc1 | – | -1.03% [at 42.5 µM]
CN(C)CC[C@@H](c1ccc(Cl)cc1)c1ccccn1 | – | 3.76% [at 42.5 µM]
O=C(O)[C@@H](O)[C@H](O)[C@H](O)[C@@H](O)C(=O)O | – | 4.49% [at 42.5 µM]
CCOc1ccc(NS(=O)(=O)c2ccc(N)cc2)nn1 | – | 10.1% [at 42.5 µM]
CCCCCCn1c(=O)c2c(ncn2C)n(C)c1=O | – | 9.17% [at 42.5 µM]
CC(C)c1ccccc1 | – | 3.79%
CCCc1c2oc(C(=O)O)cc(=O)c2cc2c(=O)cc(C(=O)O)n(CC)c12 | – | -5.05% [at 42.5 µM]
N#CSCC(=O)O | – | 8.65% [at 42.5 µM]
CC(C)CCCCCCc1ccc(OCCOCCO)cc1 | – | 0.211%
CCCCCCCCCC#N | – | -0.208%
CCc1nnc(NS(=O)(=O)c2ccc(N)cc2)s1 | – | 8.56% [at 42.5 µM]
C=CCc1cc(OC)c(O)c(C(=O)NCCO)c1 | – | 2.95% [at 42.5 µM]
CC(=O)O[C@H]1CC[C@@]2(C)C(=CC[C@@H]3[C@@H]2CC[C@]2(C)C(C(C)=O)=CC[C@@H]32)C1 | – | 12.2% [at 42.5 µM]
CCCCC(CC)COC(=O)COc1cc(Cl)c(Cl)cc1Cl (stereo not given) | – | 12.5%
Cc1nc(N)nc(N)c1-c1ccc(Cl)c(Cl)c1 | – | -4.17% [at 42.5 µM]
CC(C)OC(C)C | – | 9.13%
O=C(O[C@@H](C(=O)O)[C@@H](OC(=O)c1ccccc1)C(=O)O)c1ccccc1 | – | 1.21%
CCC(=O)c1ccc2c(c1)N(CCCN(C)C)c1ccccc1S2 | – | -13.6% [at 42.5 µM]
CCCCCCCOC(=O)CCC | – | 2.86%
OCc1c2ccccc2cc2ccccc12 | – | 4.31%
CCc1cc(Cl)c(OC)c(C(=O)NC[C@@H]2CCCN2CC)c1O | – | -6.26% [at 42.5 µM]

Assay: Caspase-3/7 induction in CHO-K1 cells by small molecules, qHTS assay (AID 1346980); further: nearly all actives have a fitted effect of over 15% in size
Settings: CHO-K1 caspase-3/7 induction, Caspase-Glo luminescence, 17 h; series mostly up to 92.4 µM; caspase-3/7 activation: at the top concentration
Outline: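 Wild-type CHO-K1 cells exposed to compounds for 17hr at 37 C, 5% CO2. Caspase-3/7 activity then measured by Caspase-Glo 3/7 luminescence after 30min at room temperature.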

SMILES | caspase-3/7 activation
O=C(O)CN(CCN(CC(=O)O)CC(=O)O)CCN(CC(=O)O)CC(=O)O | 5.14% [at 19 µM]
CN1CCN(C2=Nc3cc(F)ccc3Cc3ccccc32)CC1 | 0.111% [at 42.5 µM]
C[C@@H](N)C(=O)O | 0.217% [at 42.5 µM]
CCCCC(=O)O[C@]1(C(=O)CO)[C@H](C)C[C@H]2[C@@H]3CCC4=CC(=O)C=C[C@]4(C)[C@@]3(F)[C@@H](O)C[C@@]21C | -0.558% [at 42.5 µM]
Nc1ccc2ccccc2c1S(=O)(=O)O | -1.85%
NC(=O)NS(=O)(=O)c1ccc(Cl)cc1 | -0.771% [at 42.5 µM]
CN(C)CC[C@@H](c1ccc(Cl)cc1)c1ccccn1 | 0.129% [at 42.5 µM]
O=C(O)[C@@H](O)[C@H](O)[C@H](O)[C@@H](O)C(=O)O | -0.125% [at 42.5 µM]
CCOc1ccc(NS(=O)(=O)c2ccc(N)cc2)nn1 | -1.14% [at 42.5 µM]
Cc1ccccc1C(=O)Nc1ccc(C(=O)N2CCCC(O)c3cc(Cl)ccc32)c(C)c1 (stereo not given) | -2.31% [at 42.5 µM]
CCCCCCn1c(=O)c2c(ncn2C)n(C)c1=O | -0.19% [at 42.5 µM]
CC(C)c1ccccc1 | 0.32%
CCCc1c2oc(C(=O)O)cc(=O)c2cc2c(=O)cc(C(=O)O)n(CC)c12 | 0.0036% [at 42.5 µM]
N#CSCC(=O)O | -1.06% [at 42.5 µM]
CC(C)CCCCCCc1ccc(OCCOCCO)cc1 | 1.96%
CCCCCCCCCC#N | -0.154%
CCc1nnc(NS(=O)(=O)c2ccc(N)cc2)s1 | 1.37% [at 42.5 µM]
C=CCc1cc(OC)c(O)c(C(=O)NCCO)c1 | -1.98% [at 42.5 µM]
NC(Cc1ccc(F)cc1)C(=O)O (stereo not given) | 2.35% [at 8.39 µM]
COc1ccc2nc(NC(=O)Nc3ccccc3)sc2c1 | -5.24% [at 42.5 µM]
CCCCC(CC)COC(=O)COc1cc(Cl)c(Cl)cc1Cl (stereo not given) | -0.129%
O=Cc1ccc(O)c(O)c1O | -0.223% [at 42.5 µM]
CC(C)OC(C)C | -0.703%
O=C(O[C@@H](C(=O)O)[C@@H](OC(=O)c1ccccc1)C(=O)O)c1ccccc1 | 1.9%
Cc1ccc([N+](=O)[O-])c(N)c1 | -0.976%
CCC(=O)c1ccc2c(c1)N(CCCN(C)C)c1ccccc1S2 | -1.28% [at 42.5 µM]
CCCCCCCOC(=O)CCC | 0.018%
CN(CCCN1c2ccccc2CCc2ccccc21)CC(=O)c1ccc(Cl)cc1 | -0.128% [at 42.5 µM]
CCc1cc(Cl)c(OC)c(C(=O)NC[C@@H]2CCCN2CC)c1O | 0.143% [at 42.5 µM]

Assay: Caspase-3/7 induction in HepG2 cells by small molecules, qHTS cell viability counter screen (AID 1346981); further: nearly all actives have a fitted effect of over 30% in size
Settings: CellTiter-Fluor fluorescence, 17 h; series mostly up to 92.4 µM; activity change, negative = cytotoxicity: at the top concentration
Outline: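 Multiplexed with the caspase-3/7 assay: HepG2 cells, 16 hr compound treatment, CellTiter-Fluor viability detection by fluorescence.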

SMILES | activity change, negative = cytotoxicity
CN1CCN(C2=Nc3cc(F)ccc3Cc3ccccc32)CC1 | -12.2% [at 42.5 µM]
COc1cc2c(cc1N)oc1ccccc12 | 1.93%
C[C@@H](N)C(=O)O | -1.64% [at 42.5 µM]
CCCCC(=O)O[C@]1(C(=O)CO)[C@H](C)C[C@H]2[C@@H]3CCC4=CC(=O)C=C[C@]4(C)[C@@]3(F)[C@@H](O)C[C@@]21C | 5.08% [at 42.5 µM]
NC(=O)NS(=O)(=O)c1ccc(Cl)cc1 | 6.57% [at 42.5 µM]
CCN(CCCc1ccccc1)CCCc1ccccc1 | -2.72% [at 42.5 µM]
CN(C)CC[C@@H](c1ccc(Cl)cc1)c1ccccn1 | -14.5% [at 42.5 µM]
CCCS(=O)c1ccc2nc(NC(=O)OC)[nH]c2c1 (stereo not given) | 3.83% [at 42.5 µM]
CCOc1ccc(NS(=O)(=O)c2ccc(N)cc2)nn1 | 4.34% [at 42.5 µM]
Cc1ccccc1C(=O)Nc1ccc(C(=O)N2CCCC(O)c3cc(Cl)ccc32)c(C)c1 (stereo not given) | -4.95% [at 42.5 µM]
CCCCCCn1c(=O)c2c(ncn2C)n(C)c1=O | 10.3% [at 42.5 µM]
CC(C)c1ccccc1 | 4.94%
CCCc1c2oc(C(=O)O)cc(=O)c2cc2c(=O)cc(C(=O)O)n(CC)c12 | -0.484% [at 42.5 µM]
N#CSCC(=O)O | 0.112% [at 42.5 µM]
CC(C)CCCCCCc1ccc(OCCOCCO)cc1 | -0.484%
CCCCCCCCCC#N | 4.78%
CCc1nnc(NS(=O)(=O)c2ccc(N)cc2)s1 | -1.5% [at 42.5 µM]
C=CCc1cc(OC)c(O)c(C(=O)NCCO)c1 | 1.5% [at 42.5 µM]
CC(=O)O[C@H]1CC[C@@]2(C)C(=CC[C@@H]3[C@@H]2CC[C@]2(C)C(C(C)=O)=CC[C@@H]32)C1 | -1.39% [at 42.5 µM]
NC(Cc1ccc(F)cc1)C(=O)O (stereo not given) | -1.98% [at 8.39 µM]
CCCCC(CC)COC(=O)COc1cc(Cl)c(Cl)cc1Cl (stereo not given) | 11.1%
Cc1nc(N)nc(N)c1-c1ccc(Cl)c(Cl)c1 | -0.267% [at 42.5 µM]
CC(C)OC(C)C | -5.9%
O=C(O[C@@H](C(=O)O)[C@@H](OC(=O)c1ccccc1)C(=O)O)c1ccccc1 | 0.711%
CCCCCCCOC(=O)CCC | 3.32%
OCc1c2ccccc2cc2ccccc12 | 5.82%
CN(CCCN1c2ccccc2CCc2ccccc21)CC(=O)c1ccc(Cl)cc1 | -14.2% [at 42.5 µM]
CCc1cc(Cl)c(OC)c(C(=O)NC[C@@H]2CCCN2CC)c1O | -1.22% [at 42.5 µM]
CCCCNC(=S)NCCCC | 10.4%
